# Compound activity from PubChem.
# The list is not random: actives were taken first. Their share in the collection is about 2.8%.
# DRD3 agonist = activates the human D3 dopamine receptor | max activation, % | 410,000 tested, 0.58% active | D3R DiscoveRx beta-arrestin cells, luminescence, 90 min | AID 652048 | P35462; in the data active = max activation above about 30%; note: 0% is about no effect
#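 Cells at 1500/well, incubated overnight, then treated with pinned compounds (dopamine as control) for 90 min at 37 degrees C. DiscoveRx reagent added for 30 - 60 minutes at room temperature; luminescence read.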
# D3 antag = D3 dopamine receptor (human) antagonism; P35462; D3R cells, DiscoveRx beta-arrestin luminescence, antagonist mode; stronger effect = lower value; max response, negative = inhibition, %; 360,000 tested, 2.5% active; in the data active = max response below about -50%; note: % is set by controls: 0 for no effect and ±100 for the full control effect
#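 Cells plated overnight at 1500 cells/well, then exposed to library compounds with dopamine controls for 90 minutes at 37 degrees C. DiscoveRx reagent added for 30–60 minutes at room temperature; luminescence read, quantitative HTS format.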
# Giardia kill = kills Giardia lamblia | Giardia lamblia trophozoite viability | activity change, % at 7.66 µM, hits read low | 340,000 tested, 0.15% active | AID 540267; in the data active = activity change below about -80%;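 note: parasites exposed to compound for two days anaerobically before the ATP read; % is set by controls: 0 for no effect and ±100 for the full control effect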
#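 Trophozoites 100 cells/well + cpd; 48 hrs, 37 deg C, anaerobic. ATPLite 1-Step added, 15-30 min RT, luminescence read (ATP-based viability).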
# B2AR arrestin = beta2AR (human) beta-arrestin recruitment activity | 330,000 tested, 0.02% active | beta-arrestin recruitment to beta2AR, cell-based reporter | Potency, µM (top dose mostly 46.1 µM), for inactives: at the highest dose activation, usual class: activators | AID 492947; active = well fitted activation curve with a large enough effect;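 note: potency is the fitted concentration of half-maximal effect; 0% = DMSO controls and full agonism = EC100 isoproterenol or metaproterenol; nearly all actives have a fitted effect of over 65% in size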
# Target sequence (P07550 whole entry, looked up): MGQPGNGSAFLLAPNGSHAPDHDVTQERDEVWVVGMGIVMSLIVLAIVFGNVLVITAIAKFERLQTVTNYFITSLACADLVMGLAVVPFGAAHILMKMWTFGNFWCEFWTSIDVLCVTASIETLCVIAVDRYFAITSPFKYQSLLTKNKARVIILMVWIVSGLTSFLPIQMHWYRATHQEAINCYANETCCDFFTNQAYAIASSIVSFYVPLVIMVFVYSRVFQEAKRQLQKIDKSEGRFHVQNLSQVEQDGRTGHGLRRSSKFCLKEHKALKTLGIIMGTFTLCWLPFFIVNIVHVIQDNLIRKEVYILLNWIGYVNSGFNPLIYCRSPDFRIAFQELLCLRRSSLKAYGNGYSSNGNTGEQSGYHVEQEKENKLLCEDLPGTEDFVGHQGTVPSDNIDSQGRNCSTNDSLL
# Numbers without * were called inactive; u = inconclusive; x = no result given.
SMILES,DRD3 agonist,D3 antag,Giardia kill,B2AR arrestin
CCOC(=O)c1c(C)[nH]c(CCC(=O)NCc2cc(Br)ccc2OC)c1C,-12.1,x,x,x
Cc1ccc(C(=O)Nc2nnc([C@H]3C[C@H](O)[C@@H](CO)O3)s2)cc1,-14.7,-76.5*,x,x
COc1cc(OC)c(OC)cc1CN1CCCC(C(=O)N2CCCC2)C1 (stereo unspecified),11.2,-11.5,6.1,0.0%
NS(=O)(=O)c1ccc(N=Nc2ccc(O)c3ncccc23)cc1,3.5,u,-13.1,-0.1%
Cc1ccccc1CCNC(=O)c1ccc2c(c1)nc1n2CCC(C)C1 (stereo unspecified),-14.8,x,x,x
CCN1CCCC1CNC(=O)c1cc2c(-c3cccc(OC)c3)nn(C)c2s1 (stereo unspecified),0.6,-71.7*,45.0,0.1%
Cc1ccc(NC(=O)Nc2nnc([C@@H]3C[C@H](O)[C@@H](CO)O3)s2)cc1,0.3,30.3,x,x
COc1ccc(CNC(=O)c2c(C)oc3c2C(=O)c2ccccc2C3=O)cc1,-7.0,-71.6*,u,-0.2%
O=C(C[n+]1ccccc1)N1CCCc2ccccc21,-5.2,-53.1*,-9.5,-0.2%
COc1ccc(NC(=O)CN2CCC(C(N)=O)CC2)cc1,2.1,-5.0,23.4,0.1%
COc1ccccc1/C=C/C(=O)NCC(=O)N/N=C/c1cc(Br)ccc1OC,-22.3,-71.4*,16.1,-0.3%
CC(CN1CCCCC1)OC(=O)C(C)(c1ccccc1)c1ccccc1 (stereo unspecified),-5.1,-53.3*,20.3,0.1%
O=[N+]([O-])c1ccc(N/N=C/C=C/c2ccco2)cc1,-19.7,-57.2*,35.8,x
COc1cccc(NC(=O)C2CCN(Cc3cnn(-c4ccccc4)c3-n3cccc3)CC2)c1,-0.9,-50.1*,-11.1,-0.9%
CCc1nnc(NC(=O)c2nc(Cl)ccc2Cl)s1,-2.7,-7.7,-4.7,-0.2%
CC[C@]12c3[nH]c4cc(-c5ccco5)ccc4c3CCN1C(=O)[C@@H](CC(=O)NCC13CC4CC(CC(C4)C1)C3)C[C@@H]2C(=O)N1CCN(C(=O)C2CC2)CC1,-45.7,-53.7*,-4.8,0.3%
O=C(NCc1ccccc1)c1ccc(N2CCC3(CC2)CC(c2ccc(Cl)cc2)=NO3)c([N+](=O)[O-])c1,-23.0,-63.3*,44.8,0.5%
Brc1ccc(OCCCCN2CCCCC2)cc1,-6.5,-55.4*,-4.0,-0.3%
Clc1ccccc1CSC1=NCCCN1,0.1,-11.2,-5.3,0.1%
CCCCCCCCCCCCCCCC[N+](C)(C)Cc1ccccc1,-10.6,x,x,x
Cc1ccnc(NS(=O)(=O)c2ccc(NC(=O)c3ccc(N4C(=O)CCC4=O)cc3)cc2)n1,-2.1,-5.3,22.3,0.5%
Cc1sc(N)nc1-c1cccc([N+](=O)[O-])c1,x,x,-22.8,x
COc1ccc(CCNC(=O)c2nc(SCc3ccc(C)cc3)ncc2Cl)cc1OC,9.3,x,x,x
CCC(=NN=C(CC)c1ccccc1O)c1ccccc1O,44.9*,27.3,-7.2,x
CN1CCN(C2=C(Cl)C(=O)c3ccccc3C2=O)CC1,-19.8,u,12.5,x
SMILES,DRD3 agonist,D3 antag,Giardia kill,B2AR arrestin
COCCNCC#CCOc1ccc(OC)cc1,-10.9,-6.1,1.4,0.0%
Cc1ccccc1C(=O)c1cccn1CC(=O)NCCCN1CCCCC1,-15.3,-21.4,9.3,0.2%
COc1ccc(OC)c2c1CCC2=O,3.1,-52.0*,37.6,-0.2%
COc1cccc(C(C)(O)c2nc(-c3ccc(S(C)(=O)=O)cc3)cs2)c1 (stereo unspecified),79.9*,-13.0,x,x
O=c1[nH]c(=O)c2[nH]c(=O)[nH]c2[nH]1,-24.8,x,x,x
Cc1cc(C)cc(C(=O)N2CCN(Cc3ccc4c(c3)OCO4)CC2)c1,-5.8,-6.7,7.1,-1.2%
Cc1ccccc1CSc1nc2cccnc2n1Cc1ccc(C(=O)NCCc2cccs2)cc1,-15.8,x,x,x
CC(O)(c1ccc(F)c(F)c1)c1nc(-c2cccc(C(F)(F)F)c2)cs1 (stereo unspecified),-3.0,19.5,x,x
CC(C)Oc1ccc(C(=O)NC2CCN(Cc3ccccc3)CC2)cc1,-4.7,12.1,22.7,-0.3%
CC1(C)Oc2ccc3ccc(=O)oc3c2[C@@H](O)[C@@H]1O,87.4*,0.0,-12.9,0.1%
CC1(C(=O)Nc2ccc3c(c2)OCCO3)CCN1C(=O)C/C=C/c1ccccc1 (stereo unspecified),-5.6,0.0,x,x
O=C(Nc1ncnc2nc[nH]c12)c1ccccc1,x,x,16.3,x
CCCN1CNc2c(c(=O)[nH]c(=S)n2CCc2cccs2)C1,x,x,-7.3,x
COc1cc(CNCCc2c[nH]c3ccccc23)ccc1OCc1ccccc1F,-18.0,-55.7*,-9.1,-0.4%
O=C(N/N=C/c1ccc(O)cc1)c1cc[n+](Cc2ccccc2)cc1,-3.1,u,-13.8,-0.5%
CN1CCN(c2ccc(NC(=O)c3ccc(C#N)cc3F)cc2Cl)CC1,-5.5,-56.9*,-6.6,-0.5%
Cc1ccc2cc(CN(C)C(=O)c3cccc(Cl)c3)c(=O)[nH]c2c1,4.7,x,x,x
CCOC(=O)N1CCC(N2CCN(S(=O)(=O)CC)CC2)CC1,-5.4,-132.9*,2.1,-0.1%
COc1cccc(-n2cc(C(=O)NCCc3cccc(C)c3)c3ccccc3c2=O)c1,4.6,x,x,x
Oc1ccc(F)cc1-c1cc(-c2ccc3c(c2)OCCO3)n[nH]1,-3.7,-52.8*,-0.1,0.1%
COc1ccccc1CNC(=O)[C@H](C)NC(=O)C1CCN(C(=O)[C@@H](N)Cc2ccccc2)CC1,-2.6,12.9,2.5,0.0%
O=C(O)c1ccc(N/N=C/C=C/c2ccc([N+](=O)[O-])o2)cc1,-11.7,-53.4*,u,0.1%
Cc1ccc(NC(=O)c2ccc([N+](=O)[O-])o2)c(C)c1,-0.8,-0.6,-90.1*,-0.1%
C=CC[n+]1c(-c2ccc(Cl)cc2Cl)csc1Nc1c(C)n(C)n(-c2ccccc2)c1=O,-26.7,-81.2*,6.8,6.4%
COc1ccc(C(=O)CSc2n[nH]c(-c3ccco3)n2)cc1,3.7,-59.1*,11.1,0.5%
SMILES,DRD3 agonist,D3 antag,Giardia kill,B2AR arrestin
COC(=O)c1ccc(NC(=O)C2CCN(c3ncnc4c3nc3n4CCCCC3)CC2)cc1,-3.0,x,x,x
CN(C)C(=O)CCSC(SCCC(=O)O)c1cccc(/C=C/c2ccc3ccc(Cl)cc3n2)c1 (stereo unspecified),-0.8,x,x,x
CC1CCN(C(=O)CCC(=O)N2CC(C)Oc3ccccc32)CC1 (stereo unspecified),0.3,1.7,-7.1,0.0%
Cc1cc(C)c(S(=O)(=O)Nc2cc(Cl)c3oc4c(c3c2)C(=O)CCC4)cc1C,-19.9,x,x,x
Cc1cccc(CS(=O)(=O)Cc2ccc(C(=O)NC(C)c3ccccc3)o2)c1 (stereo unspecified),4.7,21.5,14.8,0.3%
Cc1csc(NC(=O)CCNS(=O)(=O)c2ccc3c(c2)c(=O)n(C)c(=O)n3C)n1,24.4,-92.8*,-19.4,-0.7%
COc1cccc2sc3ccc(C#Cc4ccc(N)cc4)cc3c(=O)c12,26.5,34.6,-22.4,-1.2%
CN1c2ccsc2C(O)=C(C(=S)Nc2ccc(F)c(Cl)c2)S1(=O)=O,0.4,-93.4*,-6.1,-1.0%
